# Target: MTG1
# Test: pooled miR-30 sensor sort-seq; sequence = guide strand
# Settings: shRNA
# Also: reference of the scale not given here.
row,Sequence,sensor-assay potency score (higher = more potent)
1,TTCTCTTTTCGGTGGTAGCGGT,-0.857
2,ATCAGTTCAGTGACCATCGGGA,-0.492
3,TAAGTGTTGCATAATTTTCTGC,0.0697

# Target: MTMR14
# Test: as above
# Settings: shRNA
row,Sequence,sensor-assay potency score (higher = more potent)
1,TTGTCCACCTTCTCAGAGGAGG,-1.29
2,TTTGCTGAGCCGATCTACCAAC,-1.14
3,TGAGATACAGTGTACCAGCAGC,-0.892
4,TTTGGAATCACGCTGAAACAGT,-0.856
5,TTTGTGATCTGTGTCAAACTGC,0.417
6,TGACAGGTATCGAAGCAGCTTG,-1.11
7,TATTTGACTGACAGGTATCGAA,-0.898
8,TTCGTGTTTGGAATCACGCTGA,0.52
9,TCGAAGAGCACAGTCCTCCTCC,-0.118
10,TTATTTTGTGATCTGTGTCAAA,-0.837
11,TTGAACAGGATTACTGGGCAGA,-0.111
12,TGAAACAGTAGTCTCGGCCAAA,-1.3

# Target: MTOR
# Test: as above
# Settings: shRNA
row,Sequence,sensor-assay potency score (higher = more potent)
1,TTACTATGTTTCACTGTCCTGG,-0.25
2,TAGGAATCCGTCCTCGTTCGGG,-0.165
3,TTAGAAGCCACTGTCAGTGGGT,0.584
4,TATATTCTTCAACAGCAGCTAG,-0.667
5,ATAGCATTGGTCAACATTCTTG,-0.775
6,TTTGATGAGCAGCTCAACTTGC,0.357
7,TATCCCTTGACAATTCTGCAGA,-0.562
8,TTTAGTTGAGTATTTGTTCTGC,0.462
9,TAGCATTGGTCAACATTCTTGT,0.089
10,TTTCATGGGATGTCGCTTGTTT,0.0185
11,TATAATTGGTTCTTCGGTCAAA,-0.45
12,TTTTGGGGAAACATATTGCAGC,-1.1
13,TTGAGTATTTGTTCTGCTCATA,-0.623
14,TTGGGTCTCATCATTAACCAGG,-0.739
15,TTTGGTATTTGTGTCCATCAGC,-0.533
16,TTGTTGGCTGCATTGTGCCGGG,-0.403
17,TTAGAAGGAAAACAAACTCATG,-1.25
18,TTCTTCTCCCTGTAGTCCCGGA,-0.437
19,TTGACCACTGAAAACATCCCAG,0.0557
20,TTATTCTGATACAACATGGTGT,0.00722
21,TAAATCTCGACCATAGGCCTGA,0.425
22,TCTCTGGAAACTTCTCTCGGGT,-0.556
23,TTTGTGTCCATCAGCCTCCAGT,-0.591
24,TTCTCTGGAAACTTCTCTCGGG,-0.303

# — the OligoGym collection
